LASV entry inh: inhibitors of Lassa virus binding or cell entry; Lassa virus pseudotype entry inhibition, cell reporter; Potency, µM (top dose mostly 37.9 µM), inactives show at the top dose activity change, negative = inhibition, hits mostly inhibitors; hit rate 1.2% among 300,000; AID 540256; calls by dose curve; tested in HEK293 cells; further: potency means the concentration at half of the fitted maximal effect; nearly all actives have a fitted effect of over 50% in size
HCMV antiviral: inhibitors of human cytomegalovirus; HFF cells, HCMV-luciferase reporter, 72 h; stronger effect = lower value; activity change, negative = inhibition, % at 57.5 µM; hit rate 4.5% among 410,000; AID 1259415; in the data active means activity change below about -60%; inconclusive means no clear call, values can overlap the other calls; inactive means above about -39%
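Human foreskin fibroblasts infected with luciferase-reporter HCMV at MOI 1 PFU/cell, compounds at two doses. Luciferase measured 72 h post infection; normalized to buffer-only basal and Salinomycin (10uM) controls.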
FMDV antiviral: blocks foot and mouth disease virus | FMDV antiviral cell-based qHTS | Potency, µM (top dose mostly 57.9 µM), for inactives: top-dose activity change, negative = inhibition, actives largely listed as inhibitors | hit rate 1.2% among 410,000; calls by dose curve; tested in HEK293T cells; further: read-out not given here; potency means the concentration at half of the fitted maximal effect; nearly all actives have a fitted effect of over 45% in size
Marburg entry inh: inhibitors of Marburg virus binding or cell entry. Marburg virus pseudotyped entry inhibition, cell reporter. hit rate 1.8% among 300,000. Potency, µM (series often up to 37.8 µM), inactives show top-dose activity change, negative = inhibition, hits mostly inhibitors; calls by dose curve; tested in HEK293 cells; further: potency means the concentration at half of the fitted maximal effect
HCV inhibitor: blocks hepatitis C virus | Huh7.5.1 HCVcc-Cre infection, luciferase reporter, 44 h | Potency, µM (highest dose often 41.8 µM), without a hit: at the highest dose activity change, negative = inhibition, hits mostly inhibitors | hit rate 3.4% among 340,000 | AID 651820; active means well fitted inhibition curve with a large enough effect; inconclusive means small, poorly fitted or top-dose-only effect, or another doubt; inactive means no such curve, though single readings can be large or run the other way; further: potency means the concentration at half of the fitted maximal effect
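Antiviral activity was scored by luciferase reporter output from cells infected with HCVcc-Cre (~0.5 moi) in presence of compound, 44 h infection period, cells seeded 1,000/well 4 h prior.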
* hit, by the source's call; ? = inconclusive; · = no result given; [ ] = another dose, or the depositor's remark. Rows were chosen to be rich in hits. Some 7.9% of all compounds tested hit in one or more screens of this group. On the % scale 0 is the no-effect control and ±100 the full control effect.

SMILES	LASV entry inh	HCMV antiviral	FMDV antiviral	Marburg entry inh	HCV inhibitor
Cc1ccc(S(=O)(=O)N2CCN(C(=O)NCc3ccc(F)cc3)CC2)c(C)c1	-11%	-71*	-16%	?	-22%
Cc1cccc(NC(=S)NNc2ncc(C(F)(F)F)cc2Cl)c1	18µM*	?	?	?	11µM*
CC(=O)N1c2ccc(S(=O)(=O)N3CCOCC3)cc2CC1C (stereo not given)	-14%[46.1 µM]	52	5%	29%[46.1 µM]	12%
O=C(N/N=C/c1ccccc1)c1ccc(OCc2ccccc2)cc1	·	30	27%	·	-2%
COc1ccc(N2CCN(C(=O)c3oc4ccccc4c3NC(=O)CCc3cc(OC)no3)CC2)cc1	-21%[46.1 µM]	-9	25µM*	-18%[46.1 µM]	?
CCCC(=O)NC(c1ccc(OC)c(OC)c1)c1cc(Cl)c2cccnc2c1O (stereo not given)	?	-99*	-1%	10µM*	-26%
CCn1c2ccccc2c2cc(/C=N/NC(=O)c3ccccc3C)ccc21	?	-23	-9%	?	5.6µM*
Cc1cc(NC(=O)CSc2nc3c(C)cccc3cc2C)no1	-2%	36	-20%	?	-3%
CN1/C(=C\C(=O)COC(=O)c2ccc(O)c(O)c2)C(C)(C)c2ccccc21	?	-79*	0%	?	?
CC1CCc2cc(F)ccc2N1C(=O)CSc1nnc2c(n1)[nH]c1ccccc12 (stereo not given)	?	-76*	?	?	?
C[C@@H](NC(=O)[C@@H]1CCCN1C(=O)[C@@H]1CCCN1C(=O)c1ccccc1)c1ccccc1	·	9	-12%	·	·
O=C(Nc1cccc(OCc2cc(=O)n3c4c(sc3n2)CCCC4)c1)c1ccc(F)cc1	3%[46.1 µM]	1	-19%	-2%[46.1 µM]	·
Fc1cccc(CNc2ncnc3cc(Cl)ccc23)c1F	·	?	?	·	7.1µM*
O=C(c1ccco1)N1CCN(c2ncnc3sc4c(c23)CCC4)CC1	-8%	-67*	?	-5%	?
CC(=O)c1ccc(N2CCN(CC(=O)Nc3ccc4c(c3)OCCO4)CC2)cc1	?	55	0%	?	?
COc1ccccc1C(c1nnnn1Cc1ccco1)N1CCN(c2cccc(C)c2C)CC1 (stereo not given)	9.2µM*	-27	-3%	?	13µM*
CCOC(=O)[C@]12CCC=C1N(Cc1ccc(Cl)cc1Cl)C(=O)[C@H](CC(=O)NCc1ccc(OC)c(OC)c1)C2	·	-93*	?	·	·
COc1ccccc1-c1ccc(Nc2cccc(C(C)=O)c2)nn1	30%	57	9%	-3%	7.9µM*
Cc1cc(Cl)ccc1NC(=O)Cn1nc(C)c2c(C)n(-c3ccccc3)nc2c1=O	24%[46.1 µM]	-8	-18%	·	·
Cc1cn(C2CC(N=[N+]=[N-])C(CO)O2)c(=O)[nH]c1=O (stereo not given)	·	·	-13%	·	·
CCCN(C(=O)COc1cc(=O)n(CC)c2ccccc12)c1ccc(C(C)C)cc1	-24%[46.1 µM]	-102*	?	-18%[46.1 µM]	·
CC(C)(C)NC(=O)CSc1nc2ccc(NC(=O)CSc3nnnn3Cc3ccccc3)cc2s1	?	-77*	14µM*	8.9µM*	2µM*
CC(=O)Nc1cccc(NC(=O)CSc2ncc(C(=O)Nc3ccc(F)cc3)c(=O)n2C)c1	-26%	4	?	?	-4%
O=C(Nc1ccc(S(=O)(=O)N2CCOCC2)cc1)c1ccc(CN2CCc3ccccc3C2)cc1	10µM*	·	?	2.5µM*	?
O=[N+]([O-])c1cccc2nc(-c3ccccc3)c(-c3ccccc3)nc12	-28%	-101*	?	-4%	-9%
SMILES	LASV entry inh	HCMV antiviral	FMDV antiviral	Marburg entry inh	HCV inhibitor
O=[N+]([O-])c1cc(-c2nnc(Nc3ccccc3)c3ccccc23)ccc1N1CCOCC1	·	-74*	-15%	-3%	13µM*
COc1ccc(NC(=S)Nc2cccc3cnccc23)cc1	11%	?	-7%	0%	-7%
c1ccc(N2CCN(c3ncnc4[nH]ncc34)CC2)cc1	0%[46.1 µM]	?	?	·	·
Cc1ccc([C@H]2/C(=C(\O)c3ccc(OC(C)C)cc3)C(=O)C(=O)N2CCN2CCOCC2)cc1	·	·	·	0%	·
COc1ccc(CNC(=O)C2CCCN2c2nc(C)c3ccccc3n2)cc1 (stereo not given)	·	·	-2%	·	·
Cc1cc(C)cc(OCC(=O)Nc2cccc(-c3nnc(-c4ccco4)o3)c2)c1	50%[14.3 µM]	62	20µM*	-13%	-3%
COc1ccc(CCCNC(=O)C2Cc3c(-c4cccc(NC(C)=O)c4)ccnc3O2)cc1 (stereo not given)	·	-61*	35µM*	·	·
C[C@H]1CN([C@@H](C)CO)S(=O)(=O)c2ccc(/C=C/c3ccccc3)cc2O[C@H]1CN(C)C(=O)NC1CCCCC1	·	-63*	-2%	·	·
CCCNC(=O)N1CC(=O)N2[C@H](CO)[C@@H](c3ccc(Br)cc3)[C@@H]2C1	·	8	·	·	·
CCc1ccc(N2C(=O)CS(=O)(=O)C23C(=O)N(Cc2ccccc2F)c2ccccc23)cc1 (stereo not given)	-18%[46.1 µM]	-7	-4%	·	·
NC(=O)CC(NC(=O)Cc1cccc2ccccc12)c1ccc(NC2CCCCCCC2)c([N+](=O)[O-])c1 (stereo not given)	·	-62*	-9%	·	20%
O=[N+]([O-])c1cnn(-c2nc(-c3cccs3)cc(C(F)(F)F)n2)c1	-16%[46.1 µM]	-99*	-20%	6%[46.1 µM]	-27%
CN(C)c1ccc(-c2ccnc3c2CC(C)(C(=O)Nc2cccc(OC(F)(F)F)c2)O3)cc1 (stereo not given)	·	8	-3%	·	·
COc1ccc(C(=O)N(Cc2ccco2)Cc2cccs2)c(O)c1	-9%	3	84%	-4%	-14%
O=C(N[C@@H](Cc1ccccc1)C(=O)NC1CC1)c1ccc(Cl)cc1	29%[46.1 µM]	15	19%	?	5%
CN1/C(=C\C(=O)COC(=O)CN2C(=O)C3CC=CCC3C2=O)C(C)(C)c2ccccc21 (stereo not given)	?	3	?	-1%	-22%
COc1cc(/C=N/NC(=O)c2cc(-c3ccccc3)nc3ccccc23)ccc1O	?	-67*	2%	?	-9%
COc1ccc(NC(=O)c2ccccc2SCc2ccccc2)cc1	·	-106*	1%	·	·
O=C1Nc2cc(C(=O)NCCCN3CCOCC3)ccc2S/C1=C/c1ccccc1F	·	-28	?	·	8.9µM*
CCCN(CCC)CC(C)(C)NS(=O)(=O)c1ccc(Cl)cc1	0%	27	-12%	-21%	?
COC(=O)c1ccc2c(=O)n(CCO)c(=S)[nH]c2c1	7%	-8	-1%	7%	8%
Cc1noc(C)c1COC(=O)c1cc(C)n(-c2ccccc2)c1C	-51%	103	-4%	-29%	10µM*
CN1/C(=C\P(=O)(N(C)C)N(C)C)C(C)(C)c2ccccc21	?	-93*	?	?	4%
C1CCN(c2c3c(nc4nnnn24)CCCC3)CC1	-13%	-64*	-23%	23%	-3%
CC(C)(C(=O)NCc1ccco1)n1cc(NC(=O)c2cncc(Br)c2)cn1	·	5	·	·	·
Cc1ccc(C)c(C(=O)CCC(=O)NNC(=O)c2cccs2)c1	-6%	8	-6%	-6%	13%
COc1cc2c3c(cccc3c1)C(=O)N(CCN1CCCC1)C2=O	·	-98*	0%	·	·

Screens: PubChem BioAssay, National Center for Advancing Translational Sciences (NCATS)
